From PubChem BioAssay AID686971 (National Center for Advancing Translational Sciences (NCATS), 2013)
Hit rate of the full screen: of about 360,000 compounds, about 7,500 (2.1%) were called active. Roughly 8% stayed inconclusive and do not appear here. Calls come from the whole dose curve; as a rule, active = well fitted cell-killing curve with a large enough effect; inconclusive = small, poorly fitted or top-dose-only effect, or effect the other way, or another doubt; inactive = no such curve, though single readings can be large or run the other way. Many of the other results were omitted from the sample, so actives are more common in it than they were.

Assay: qHTS for induction of synthetic lethality in tumor cells producing 2HG: qHTS for the HT-1080-IDH1KD cell line;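 for activity, negative = toxicity: 0% = DMSO wells and -100% = cell-free medium wells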
Settings: HT-1080 IDH1 knockdown viability, ATP luminescence, 48 h; series mostly up to 46.1 µM; activity, negative = toxicity: at the top concentration
How it was run: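 Using the IDH1-knockdown HT-1080 line run in the same batch and compound series as the NT line, viability after 48 h at 37 °C was determined by CellTiter-Glo luminescence and expressed as % activity.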
Potency is the fitted concentration of half-maximal effect.

Row | SMILES | activity, negative = toxicity | Potency
1 | CCCc1c(C)nc2scc(-c3ccc(Cl)cc3)n2c1=O | 13.9% (inactive) | 
2 | COc1ccc(NC(=O)CNC(=O)Cc2ccccc2)cc1OC | -11.2% (inactive) | 
3 | Cc1cc(C)n2c(Nc3c(C)cccc3C)c(CCc3ccccc3)nc2n1 | -3.88% (inactive) | 
4 | CCCC(=O)N1CCC1(C)C(=O)NCc1ccc(SC)cc1 (centres undefined) | 18.2% (inactive) | 
5 | O=C1C=C(c2ccc(Cl)cc2)C(=O)N1Nc1ccccc1 |  | 18.4 µM (active)
6 | Clc1ccc(CN2CCN(/N=C/c3cccnc3)CC2)cc1 | 3.89% (inactive) | 
7 | Cc1ccc(S(=O)(=O)NC2CCCCCC2)cc1 | 6.42% (inactive) | 
8 | CC(=N\NC(=O)c1cc(Br)ccc1O)/C(=N/O)C(=O)Nc1ccccc1 |  | 16.4 µM (active)
9 | Cc1ccc(-n2ncc3c2CCCC3NC(=O)c2cnccn2)cc1C (centres undefined) | -13.4% (inactive) | 
10 | Cc1ccc(NNC(=O)c2cccs2)cc1Cl |  | 5.8 µM (active)
11 | COCCOC(=O)c1[nH]c2c(c1C)C(=O)CC(c1ccc(OC)cc1)C2 (centres undefined) | -0.695% (inactive) | 
12 | CN1OC[C@@H]2CN(C(=O)c3cccnc3)[C@H](c3ccc(N4CCCCC4)cc3)C[C@@H]21 | 11.3% (inactive) | 
13 | CS(=O)(=O)N(CC(O)Cn1c2ccccc2c2ccccc21)c1cccc2ccccc12 (centres undefined) |  | 20.6 µM (active)
14 | CC1(C(=O)NCc2ccc3c(c2)OCO3)CCN1C(=O)Cc1cccc2ccccc12 (centres undefined) | 2.6% (inactive) | 
15 | CCN(CC)C(=O)C1=C(C)N(Cc2ccc(F)cc2)C(=O)C(CC(=O)NC2CCCC2)C1 (centres undefined) | -4.13% (inactive) | 
16 | CCC(C)N(C(=O)CSc1nnnn1-c1ccccc1OC)C1CCS(=O)(=O)C1 (centres undefined) | 2.01% (inactive) | 
17 | CCOC(=O)/C(=C\c1ccc([N+](=O)[O-])cc1)C(=O)c1cc(C(C)=O)c(Nc2ccccc2)s1 | 17.6% (inactive) | 
18 | c1ccc(-c2nnc(N3CCOCC3)c3ccccc23)cc1 | 2.08% (inactive) | 
19 | O=C(OCc1ccccc1)N1CCC2CC1c1ccc(-c3ccc4c(c3)OCO4)cc12 (centres undefined) | 3.84% (inactive) | 
20 | CC(C)(C)C1CCC(=O)N2CCC[C@]2(c2ccccc2)C1 (some centres undefined) | 9.93% (inactive) | 
21 | COc1ccccc1N1CCN(C(=O)c2cc(=O)c3cc(C)cc(C)c3o2)CC1 |  | 0.0103 µM (active)
22 | CC(=O)NC1=NN(C(C)=O)C(C)(c2ccc(Cl)s2)S1 (centres undefined) |  | 2.31 µM (active)
23 | CCC(=O)c1ccc(N2CCN(C(=O)c3cc([N+](=O)[O-])ccc3F)CC2)c(F)c1 | 2.7% (inactive) | 
24 | CCOC(=O)c1cc(-c2sc(NC(=O)c3ccccc3)nc2C)n(CCO)n1 | -19.1% (inactive) | 
25 | CS(=O)(=O)N1CCCCC1c1cc(C(=O)NCc2ccccc2)no1 (centres undefined) | 15.4% (inactive) | 

Row | SMILES | activity, negative = toxicity | Potency
26 | O=C1CCC(C(=O)OCC(=O)Nc2ccc(OC(F)F)cc2)=NN1 | 2.51% (inactive) | 
27 | CC(=O)Nc1ccc(SCC(=O)NC(=O)c2ccc(Cl)cc2)cc1 | -1.03% (inactive) | 
28 | O=C(Nc1ccc(F)cc1)c1ccc(S(=O)(=O)NCc2cccnc2)cc1 | -20.1% (inactive) | 
29 | CCC(C(=O)OCC(=O)Nc1c(Cl)cc(Cl)cc1Cl)c1ccccc1 (centres undefined) | -0.177% (inactive) | 
30 | C[C@H](O)[C@@H]1C(=O)N2CCc3c([nH]c4ccccc34)[C@@H]2C[C@@H]1N(C)C(=O)Nc1ccc(F)cc1 | -2.42% (inactive) | 
31 | CCc1nc(C)cn1S(=O)(=O)c1cc([N+](=O)[O-])ccc1Cl |  | 3.26 µM (active)
32 | O=C(NC1CCCCC1)C(c1cc2ccccc2o1)n1c(=O)c(-c2ccco2)nc2ccccc21 (centres undefined) | -16.8% (inactive) | 
33 | CC1(C)Cc2cccc(OCC(=O)NCc3ccccc3)c2O1 | -3.39% (inactive) | 
34 | CCc1ccc(CNC(=O)C2CCN(c3nnc(C)c4c(C)n(-c5ccc(C)cc5)nc34)CC2)cc1 |  | 14.6 µM (active)
35 | COc1cccc(-c2cnc3c(NC(C)=O)cc(-c4cc(F)ccc4OC)cn23)c1 |  | 9.2 µM (active)
36 | Cc1ccc(Oc2ccc3c(c2)C(=O)N(c2cccc4cccnc24)C3=O)cc1 | 7.05% (inactive) | 
37 | COc1ccc2nc(-c3ccccn3)ccc2c1 | -16% (inactive) | 
38 | O=C(OCc1cn([C@@H]2C[C@H](c3ccc(Cl)cc3)N(Cc3cccs3)C[C@H]2O)nn1)c1ccccc1 | 1.15% (inactive) | 
39 | CCCCCC(=O)N1C[C@H](O)[C@@H](n2cc(COC(=O)c3ccccc3)nn2)C[C@@H]1c1ccc(C)cc1 | -9.31% (inactive) | 
40 | Nc1nc(SCC(=O)NCCN2CCOCC2)nc2sc3c(c12)CCC3 | -0.575% (inactive) | 
41 | COc1cc(CN2CCC(n3nccc3NC(=O)CCCc3ccccc3)CC2)ccc1O | -11.8% (inactive) | 
42 | COc1cccc(-c2cc3nc(NCCOc4ccccc4Cl)n(C)c(=O)c3s2)c1 | 10.4% (inactive) | 
43 | CC(=O)Nc1ccc(C=Cc2ccc([N+](=O)[O-])cc2)cc1 | 6.94% (inactive) | 
44 | CC(=O)c1ccc(Nc2nc(C(N)c3ccccc3)cs2)cc1 (centres undefined) | -10% (inactive) | 
45 | CCCNC(=O)C1(C)CCN1C(=O)C1(c2ccccc2)CC1 (centres undefined) | 19.9% (inactive) | 
46 | CCOC(=O)C1C(C)C(C(C)(C)C)N(S(=O)(=O)c2ccc(C)cc2)C1c1ccccc1 (centres undefined) | -24.4% (inactive) | 
47 | Cc1ccc(S(=O)(=O)N2C[C@@H](C)[C@]3(C2)[C@H](O)[C@H](OC(=O)NCc2ccccc2)C[C@H]2C(=O)N(c4ccccc4)C(=O)[C@H]23)cc1 | -0.522% (inactive) | 
48 | O=C(CSc1ccc(Cl)cc1)NC1CC1 | 1.1% (inactive) | 
49 | N#CC1(Nc2ccc3c4c(cccc24)CC3)CCCCC1 | -19.4% (inactive) | 
